Potency and affinity values are given separately.
Test system: Cryptococcus neoformans
Details: Concentration 20 uM; ASSAY_TEST Inhibition of Fungal Growth; detection method Resazurin; Absorption (OD600-OD570); plate type 384well; NBS; CORNING #3640

SMILES | Inhibition
CC(=O)O.COc1ccc2c(=O)oc3c(OC)cc(CCN(C)C)c4c(=O)oc1c2c34 | -6.47%
COc1cc(C)c2c(c1C=O)Oc1c(c(C)c(O)c3c1C(O)OC3=O)OC2=O (stereo not given) [STICTIC ACID] | -12.08%
CC1(C)C(=O)N2c3ccccc3C3(CC(N4C(=O)c5ccccc5C4=O)C(=O)O3)C2N1C(=O)OCc1ccccc1 (stereo not given) | -12.3%
COc1c2occc2cc2ccc(=O)oc12 [METHOXSALEN] | -9.6%
C=C1C(=O)OC2CC(C)C3(O)CCC(=O)C3(C)CC12 (stereo not given) | -16.95%
COc1ccc2c(c1OC)C(=O)O[C@@H]2[C@H]1c2c(cc3c(c2OC)OCO3)CCN1C [NOSCAPINE] | -6.69%
CC(C)CC1NC(=O)C(C(C)C)NC(=O)CC(C)COC(=O)C(CC(C)C)N(C)C(=O)C(C(C)C)NC(=O)C(C(C)C)OC1=O (stereo not given) | -9.65%
COc1c2occc2c(OC)c2c(=O)cc(C)oc12 [KHELLIN] | -6.58%
CCCCCc1cc(O)cc2c1Oc1cc(O)cc(C(=O)CCCC)c1C(=O)O2 | -14.32%
CC(=O)Oc1ccc2ccc(=O)oc2c1OC(C)=O | -4.56%
O=c1oc2c(O)c(O)cc3c(=O)oc4c(O)c(O)cc1c4c23 [ELLAGIC ACID] | -7.36%
COC(=O)[C@@H]1[C@H]2C[C@@H]3c4[nH]c5ccccc5c4CCN3C[C@@H]2CC[C@@H]1O | -8.25%
COc1cc([C@@H]2c3cc4c(cc3[C@@H](OC3OC5CO[C@@H](c6cccs6)OC5C(O)C3O)[C@H]3COC(=O)[C@H]23)OCO4)cc(OC)c1O (stereo not given in full) | -9.1%
COC(=O)C1C2CC3c4[nH]c5cc(OC)ccc5c4CCN3CC2CC(OC(=O)CCc2cc(OC)c(OC)c(OC)c2)C1OC (stereo not given) | -8.83%
CN1CCc2cc3c(cc2C(=O)Cc2ccc4c(c2C1)OCO4)OCO3.Cl [PROTOPINE HYDROCHLORIDE] | -6.39%
CC(C)=CC(=O)OC1C2C(C)C(=O)OC2C(O)C(C)C2C=CC(=O)C21C (stereo not given) | -5.72%
CC1(C)CCCC2(C)C3=C(CCC12)C(=O)OC3 (stereo not given) | -15.17%
CC(=O)CCCCn1c(=O)c2c(ncn2C)n(C)c1=O [PENTOXIFYLLINE] | -13.02%
COC(=O)NC1C(C)OC(OC2C/C=C(/C)C3C=CC4C(OC5CC(OC6CCC(OC7CC(O)C(OC8CCC(O)C(C)O8)C(C)O7)C(C)O6)C(OC(C)=O)C(C)O5)C(C)CC(C)C4C3(C)/C(O)=C3/C(=O)OC4(CC(C=O)=CC(O)C4/C=C\2C)C3=O)CC1(C)[N+](=O)[O-] (stereo not given) | -14.96%
COc1cc2c3c(c4ccc(OC)c(OC)c4c2cc1OC)CN1CCC[C@@H]1C3 [TYLOCREBRINE] | -6.05%
CC(=O)C1CCCC(=O)/C=C/C(=O)O1 (stereo not given) | -5.33%
C=C1C(=O)OC2CC3(C)CCCC(C)C3=CC12 (stereo not given) | -3.97%
CC(C)=CCc1c2c(c3occ(-c4ccc(O)c(O)c4)c(=O)c3c1O)C=CC(C)(C)O2 [POMIFERIN] | -8.85%
CCC1NC(=O)C(NC(=O)c2ncccc2O)C(C)OC(=O)C(c2ccccc2)NC(=O)C2CC(=O)CCN2C(=O)C(Cc2ccccc2)N(C)C(=O)C2CCCN2C1=O (stereo not given) | -7.49%
C[C@@H]1C(=O)C[C@H]2C(C)(C)CCC[C@]2(C)[C@@]1(O)CCc1ccoc1 | -4.02%

Source: ChEMBL document CHEMBL4296183, “CO-ADD screening of NIH NCI Natural Product Set III” (2020)
